# Experimental data from PubChem BioAssay AID651636 (Sanford-Burnham Center for Chemical Genomics, 2012).
# The campaign covered roughly 360,000 compounds. About 3,000 (0.83%) were called active. For the sample, actives were picked, then their nearest neighbours and some compounds at random. A number with no mark means an inactive call. No stated cut-off is given here; in the data, active means inhibition above about 38%; inactive means the rest.
# Molecular target: G-protein coupled receptor 183 (Homo sapiens) (UniProt P32249)
# Experiment: blockers of oxysterol-driven EBI2 arrestin signaling – cell-based, luminescence, 7a,25-OHC stimulation, uHTS, primary screen (AID 651636);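 further: enzyme fragment complementation signal reports receptor beta-arrestin coupling in cells; 0% = agonist plus DMSO wells and 100% = wells without agonist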
# Conditions: EBI2 beta-arrestin recruitment, 7a,25-OHC stimulated, at 5 µM, hits give high values
# Sequence of G-protein coupled receptor 183 (Homo sapiens) (P32249 whole entry, looked up, the tested form may be a part): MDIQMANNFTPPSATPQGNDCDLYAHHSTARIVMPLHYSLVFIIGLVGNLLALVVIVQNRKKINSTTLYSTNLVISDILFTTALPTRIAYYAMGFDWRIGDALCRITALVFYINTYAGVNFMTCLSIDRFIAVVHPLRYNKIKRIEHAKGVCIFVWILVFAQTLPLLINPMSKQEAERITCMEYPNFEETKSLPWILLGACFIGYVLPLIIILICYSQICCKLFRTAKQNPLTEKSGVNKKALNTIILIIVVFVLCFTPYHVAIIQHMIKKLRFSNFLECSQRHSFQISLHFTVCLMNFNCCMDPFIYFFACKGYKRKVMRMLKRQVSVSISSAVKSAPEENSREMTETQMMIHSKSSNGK
row,SMILES,inhibition
1,Cc1cc(C)c2c(=O)n3c(nc2c1)C(CC(C)C)NC(=O)c1cc2ccccc2cc1-3 (configuration not stated),77.3% (active)
2,CCOC(=O)c1cccc(NC(=O)CN(c2ccc(C)cc2)S(=O)(=O)c2c(C)noc2C)c1,15.3%
3,Cn1c(SCC(=O)OC2CCCCC2)nnc1-c1ccc(S(=O)(=O)N2CCCC2)cc1,0.352%
4,CCOP(=O)(OCC)C(Cc1ccccc1)N=C(c1ccccc1)c1ccccc1 (configuration not stated),23.7%
5,COc1ccccc1N1CCN(C(=O)c2cc(=O)c3cc(C)ccc3o2)CC1,93.3% (active)
6,CN(C)C(=S)N=c1ssc(=S)n1Cc1ccco1,-5.43%
7,CC[C@@H]1Cc2cc(O)ccc2C2=C1c1ccc(O)cc1C[C@H]2CC,49.4% (active)
8,Cc1ccc(C(=O)N2CCCc3ccccc32)c(Cl)c1,10.8%
9,Cn1c(=O)cc(SCC(=O)N2CCN(C(=O)c3ccco3)CC2)c2ccccc21,-7.92%
10,CS(=O)(=O)N(CC(=O)N1CCN(c2ccc(F)cc2)CC1)C1CCCCC1,-6.78%
11,COc1ccccc1N1CCN(C(=O)C2Cc3ccccc3CN2C(=O)c2ccco2)CC1 (configuration not stated),7.65%
12,O=C(Nc1ccc2c(c1)CCC2)c1ccc(Br)s1,-9.47%
13,O=C(C(c1ccccc1)c1ccccc1)N1CCN(CC(O)COc2ccccc2)CC1 (configuration not stated),53.5% (active)
14,COC(=O)C1CCN(C(=O)NC2CC(=O)N(c3ccc4c(c3)OCCO4)C2)CC1 (configuration not stated),8.78%
15,O=S(=O)(NCCOc1cccc2cccnc12)c1ccc(F)cc1,0.785%
16,COc1ccc(Br)cc1CN(C)C(=O)C1CC(=O)N(C2CCCC2)C1 (configuration not stated),7.14%
17,C/C(=N/NC(=O)c1ccc(Br)o1)c1ccc(C)o1,-2.5%
18,Cc1cccc(N=C2SC(C)CN2C(=O)CN2C(=O)NC3(CCCC3)C2=O)c1 (configuration not stated),8.85%
19,Cc1cccc(-n2c(O)c(C=Nc3ccccc3N)c(=O)[nH]c2=O)c1,95.3% (active)
20,CCCC(C(=O)N1CCOCC1)N1C(=O)C2C3C=CC(C3)C2C1=O (configuration not stated),-18.5%
21,CCCc1nc2ccccc2c(C(=O)OCc2nnc(-c3cc(OC)c(OC)c(OC)c3)o2)c1CC,51.2% (active)
22,O=C(Cc1ccccn1)c1ccc(O)cc1O,9.45%

row,SMILES,inhibition
1,CCOc1nc(-c2ccc(OC)cc2)ccc1-c1noc(-c2cc(OC)c(OC)c(OC)c2)n1,49.3% (active)
2,CS(=O)(=O)N1CCc2nc(-c3ccccc3)sc2C1,1.2%
3,CN1CCN(C(=O)c2ccc(-c3cc4nc(NCc5cccnc5)n(C)c(=O)c4s3)cc2)CC1,-2.23%
4,COC1=CC(=O)OC(C)(c2ccccc2)C1 (configuration not stated),-4.31%
5,CCCc1cc(=O)[nH]c(SCc2ccc(C#N)cc2)n1,-20.6%
6,Cc1cccc(NC(=O)CN2CCN(C(=O)C3CCN(C(=O)/C=C/c4ccccc4)CC3)CC2)c1C,79.2% (active)
7,Cc1cccc(CS(=O)(=O)c2ncc(Cl)c(C(=O)Nc3ccc(F)cc3)n2)c1,30.8%
8,CN(Cc1ccc(F)cc1)C(=O)COc1ccc2ccccc2c1,93.1% (active)
9,O=S(=O)(c1cccc(C(F)(F)F)c1)N1CCN(c2cnccn2)CC1,-1.02%
10,O=C(O)C1=C(C(=O)O)C2CCC1C2,6.95%
11,CC1=C(C(=O)N(C(C)C)C(C)C)CC(CC(=O)NCC2CCCCC2)C(=O)N1Cc1ccccc1 (configuration not stated),3.31%
12,O=C(Nc1cc2c3c(c1)CC(=O)N3CCC2)c1ccccc1F,-3.38%
13,Cc1ccc(C(=O)c2coc3ccc(O)c(CN(C)C)c23)cc1,-7.39%
14,Cc1ccc(NC(=O)C2CCC(C(C)(C)C)CC2)cc1S(=O)(=O)N1CCOCC1 (configuration not stated),-1.74%
15,O=C(c1cc2ccccc2o1)N1CCN(S(=O)(=O)c2ccc(Cl)s2)CC1,91.3% (active)
16,COc1ccc(NC(=O)CSc2ncnc3[nH]ncc23)cc1,-1.87%
17,COc1ccc(/C=C(/NC(=O)c2ccccc2)C(=O)Nc2cccc(C(=O)O)c2)cc1,-12.6%
18,O=C(NNC(=S)Nc1ccc(F)cc1)[C@H]1C[C@@H]1c1ccccc1,-13.1%
19,COC(=O)C[C@@H]1C=C[C@@H](NC(=O)c2ccc3c(c2)OCO3)[C@@H](CO)O1,0.556%
20,CCc1nn(CCCC(=O)NC(C)c2ccccc2)c(=O)c2cc3occc3n12 (configuration not stated),-11%
21,O=[N+]([O-])c1c(NCCO)cc(Sc2nc3ccccc3s2)c2nonc12,51.4% (active)
22,COc1ccc(CNC(=O)CN(c2ccc(OC)c(Cl)c2)S(=O)(=O)c2ccc(C)cc2)cc1,42% (active)

row,SMILES,inhibition
1,COC(=O)[C@]12CCCCC=C1N(Cc1ccc3c(c1)OCO3)C(=O)[C@H](CC(=O)NCc1cccs1)C2,0.7%
2,COC(=O)c1ccc(NC(=O)c2cc3c(CO)cnc(C)c3oc2=Nc2cccc(C(N)=O)c2)cc1,12.4%
3,CO[C@@H]1CN(C)C(=O)c2cc(NC(=O)C3CC3)ccc2OC[C@H](C)N(C(=O)CN2CCOCC2)C[C@@H]1C,-1.87%
4,COc1ccc(-c2c(-c3ccc(OC)cc3O)nc(C)nc2C(F)(F)F)cc1,14.5%
5,CN1CCc2ccccc2C1Cc1ccccc1NC(=O)c1sc2ccccc2c1Cl (configuration not stated),65.6% (active)
6,CCNC(=O)COc1cc(C)c(Br)c(C)c1,-7.22%
7,Cc1ccc2oc(=O)c3cnn(CC(=O)N(Cc4ccco4)C4CCCCC4)c3c2c1,86.2% (active)
8,CCN(CC)S(=O)(=O)c1ccc(Cl)c(C(=O)NC(C)C(c2cccs2)N2CCCC2)c1 (configuration not stated),-5.7%
9,COc1ccc(-c2nc3c(s2)CCc2onc(-c4ccc(OC)cc4)c2-3)cc1,-3.33%
10,Cc1ccc(CN2CC(C(=O)NNC(=O)Cn3ccc(C(F)(F)F)n3)CC2=O)cc1 (configuration not stated),7.75%
11,COC(=O)C[C@H]1C=C[C@@H](NS(=O)(=O)c2ccc(C)cc2)[C@@H](CO)O1,-0.992%
12,O=C1/C(=C\c2ccc([N+](=O)[O-])cc2)CS(=O)(=O)C/C1=C/c1ccc([N+](=O)[O-])cc1,50.3% (active)
13,COc1ccc(/C=C/C(=O)c2cc(Br)ccc(=O)c2O)cc1,-0.626%
14,C=CCOc1c(CNn2cn[nH]c2=S)cccc1OC,-9.2%
15,CCC1NC(=O)c2cccnc2-n2c1nc1ccc(C)cc1c2=O (configuration not stated),-1.36%
16,CCCCC[C@H](C)N1C[C@@H](COCc2ccccc2)Oc2cc(N3CC[C@@H](N(C)C)C3)ccc2S1(=O)=O,1.65%
17,O=C(CSc1ccccn1)N1CCN(S(=O)(=O)c2ccc(Cl)cc2)CC1,1.72%
18,O=C(c1cc2ccccc2o1)N1CCN(c2cccc(C(F)(F)F)c2)CC1,36.7%
19,CSc1ccc(Cl)c(C(=O)OCC(=O)N2CCNC2=O)c1,5.05%
20,Cc1ccc2c(C)c(C(=O)N3CCN(c4ccncc4)CC3)oc2c1C,1.76%
21,CCCOC(=O)c1c(NC(=O)c2cnn3c2NC(c2ccccc2)CC3C(F)(F)F)sc2c1CCCC2 (configuration not stated),-7.48%
22,CN1CCN(c2cc(=O)n(-c3ccc(Cl)cc3)c(=O)[nH]2)CC1,-7.79%

row,SMILES,inhibition
1,CC1(C)Oc2ccc(C(=O)N3CCOCC3)cc2N(CC(=O)Nc2ccccc2)C1=O,1.64%
2,C=CCOc1ccc(/C=C/C(=O)OCC(=O)NC(C)c2ccc(F)cc2)cc1 (configuration not stated),29.1%
3,CC(=O)NC12CC3CC(C1)CC(C(=O)N1CCN(C(=O)c4ccco4)CC1)(C3)C2,1.98%
4,CN(C)S(=O)(=O)c1cccc(NC(=O)COc2ccc3ccccc3c2)c1,8.2%
5,CSc1ncnc2c1ncn2CCCNCc1cccs1,-4.51%
6,CCc1ccc(Nc2ncc3c(n2)CC(c2ccco2)CC3=O)cc1 (configuration not stated),14.2%
7,O=C(c1cc(=O)c2ccccc2o1)N1CCN(c2ccccc2)CC1,48.1% (active)
8,O=C(NCN1CCN(CCO)CC1)c1cnccn1,-9.7%
9,CC1CN(C2CCN(C(=O)COc3ccccc3)CC2)CC(C)O1 (configuration not stated),-0.0245%
10,COc1ccc2c(c1)C(=O)Nc1cc(Cl)ccc1N2,10.9%
11,CC(OC(=O)c1ccc(-n2cnnn2)cc1)C(=O)NCc1ccccc1 (configuration not stated),-7.1%
12,CC1=NNC(=O)C1Cc1c(Cl)cccc1Cl (configuration not stated),9.3%
13,COc1cc(S(=O)(=O)N(Cc2cccs2)C2CC2)ccc1-n1cnnn1,6.23%
14,C=C1CCN([C@@H](Cc2ccccc2)C(=O)N2CCOCC2)S(=O)(=O)c2ccccc21,5.72%
15,COc1ccccc1C(=O)Nc1ccc(OCC(=O)N2CCCCC2)cc1,-5.13%
16,COc1ccc(C(=O)CC(=O)c2ccc(C)cc2)c(O)c1,-3.66%
17,CCN1CCN(C(=O)CSc2ccc(C)cc2)CC1,70.3% (active)
18,Nc1[nH][nH]c(=O)c1N=Nc1ccc2c(c1)OCO2,-4.76%
19,O=C(COc1ccc(Cl)cc1)N1CCN(S(=O)(=O)c2ccc(Cl)cc2)CC1,89.2% (active)
20,CCc1ccccc1NC(=O)c1ccc2c(c1)CCN2S(C)(=O)=O,-1.7%
21,COc1ccccc1N1CCN(c2nc(C)cc(=O)[nH]2)CC1,-15.3%
